# Bioassay records (PubChem)
# GCN5L2 inh = qHTS Assay for Inhibitors of GCN5L2; Histone acetyltransferase KAT2A (Homo sapiens), Q92830; GCN5L2 HAT assay, ThioGlo1 CoA-SH fluorescence; Potency, µM (series often up to 58.9 µM), most hits filed as inhibitors; actives 0.21% (n = 390,000); AID 504327, 2011
#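 GCN5L2 (20nM final) in 50mM HEPES, 0.1mM EDTA pH 7.5, 0.01% Tween-20 was preincubated 15 min at room temperature with compound, then given ThioGlo1 (50uM), H3(1-25) peptide (75uM) and acetyl-CoA (70uM); CoA-thiol fluorescence (Ex340/Em540) was read at 0 and 20 min.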
# VDR inhibitor = Inhibitors of the vitamin D receptor (VDR): qHTS. Vitamin D3 receptor (Homo sapiens), P11473. VDR-SRC2-3 peptide fluorescence polarization, 2 h. Potency, µM, usual class: inhibitors. actives 0.93% (n = 400,000). AID 504847, 2011
#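 Measured by FP: displacement of SRC2-3 coactivator peptide from VDR by library compounds, following a two-hour ambient incubation.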
# 12-LOX inh = Primary qHTS assay for inhibitors of human arachidonate 12S-lipoxygenase (ALOX12): Round 2. purified 12hLO, xylenol orange hydroperoxide absorbance. Potency, µM (top dose mostly 108 µM), most hits filed as inhibitors. actives 1.1% (n = 580,000). AID 1671190, 2021. Polyunsaturated fatty acid lipoxygenase ALOX12 (Homo sapiens), P18054
#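 Purified human 12hLO at 150 nM in 25 mM Hepes, 0.01% Triton X-100, pH 7.0, preincubated 15 min at room temperature with compound. Reaction started with 40 uM arachidonic acid, 30 min at room temperature. Hydroperoxide measured by Fe-xylenol orange, 573/405 nm absorbance ratio.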
# PLK1 PBD inh = qHTS for Inhibitors of PLK1-PDB (polo-like kinase 1 - polo-box domain): Primary Screen | Serine/threonine-protein kinase PLK1 (Homo sapiens), P53350 | Plk1 PBD binding of FITC phosphopeptide, fluorescence polarization | Potency, µM, most hits filed as inhibitors | actives 2.8% (n = 360,000); note: series mostly up to about 57 µM; nearly all actives have a fitted effect of over 65% in size
# Target sequence (P53350 whole entry, looked up, the tested form may be a part): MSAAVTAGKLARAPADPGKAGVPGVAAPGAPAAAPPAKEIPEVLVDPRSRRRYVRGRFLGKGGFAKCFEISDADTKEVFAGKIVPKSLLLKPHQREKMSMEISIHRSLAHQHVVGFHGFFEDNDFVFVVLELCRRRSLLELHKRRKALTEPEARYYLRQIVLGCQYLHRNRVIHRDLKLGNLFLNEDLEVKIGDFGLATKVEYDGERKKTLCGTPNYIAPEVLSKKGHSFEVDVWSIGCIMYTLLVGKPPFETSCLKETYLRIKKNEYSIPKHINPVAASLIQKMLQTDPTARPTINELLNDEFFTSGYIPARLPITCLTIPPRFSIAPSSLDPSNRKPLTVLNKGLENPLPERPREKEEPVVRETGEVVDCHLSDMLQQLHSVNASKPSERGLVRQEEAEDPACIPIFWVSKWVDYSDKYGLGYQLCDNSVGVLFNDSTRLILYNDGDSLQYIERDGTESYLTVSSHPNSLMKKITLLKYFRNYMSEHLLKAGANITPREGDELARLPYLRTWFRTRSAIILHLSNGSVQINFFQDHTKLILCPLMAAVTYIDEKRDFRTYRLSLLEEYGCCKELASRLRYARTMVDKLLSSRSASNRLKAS
# Hits are given with their value; i = inactive; ? = inconclusive; nt = not tested or not shown. Only some compounds are listed: those with a hit (about 3% of all), similar ones and a draw of the others. Calls come from the whole dose curve; as a rule, active = well fitted curve in the direction sought with a large enough effect; inconclusive = small, poorly fitted or top-dose-only effect, or another doubt; inactive = no such curve, though single readings can be large; an effect the other way counts as inactive or inconclusive.
SMILES,GCN5L2 inh,VDR inhibitor,12-LOX inh,PLK1 PBD inh
COc1cn(CC(=O)Nc2ccc(C(F)(F)F)cc2)c(CN2CCOCC2)cc1=O,nt,nt,i,nt
COc1ccc(-c2n[nH]c(=S)n2-c2ccc(Br)cc2)cc1OC,i,i,16µM,i
O=C(O)C1Sc2[nH]c(=O)sc2C2c3ccc(O)cc3OC(=O)C12 (stereo not drawn),i,i,?,30µM
COc1ccccc1-c1c(C)nn2c(N3CCN(c4ccccc4OC)CC3)cc(C)nc12,i,i,i,21µM
COC1CCN(c2cc(-c3ccccn3)nc3c(C)noc23)CC1,nt,nt,i,nt
Cn1c(N)c(-c2csc(Nc3ccccc3)n2)c(=O)n(C)c1=O,nt,nt,45µM,nt
COc1ccc(OC)c(CN2CCN(C(=O)c3cc4c(s3)CCCCC4)CC2)c1,nt,nt,i,nt
Clc1ccc(-n2nnc(-c3nccs3)n2)cc1Cl,i,i,5.6µM,27µM
Cc1cccc(NC(=S)NC2CCCCCC2)c1C,i,i,50.1µM,i
COc1ccc(S(=O)(=O)NC2CCCCC2)cc1-n1cnnn1,i,i,i,27µM
O=C(/C=C/c1ccccc1)c1ccc(Sc2ccccc2)cc1,nt,nt,i,nt
COc1cccc(-c2cnc([C@@H]3COCCN3Cc3ccc(S(C)(=O)=O)cc3)[nH]2)c1,nt,nt,i,nt
COCC(C)NC(=O)CCC1CCCO1 (stereo not drawn),nt,nt,i,nt
COc1ccc(C(C(=O)NC(C)C)N(C(=O)CCC(=O)Nc2nccs2)c2ccccc2F)cc1 (stereo not drawn),i,i,i,13µM
Cc1nn(CCc2nnc(Nc3ccn(Cc4ccccc4Cl)n3)s2)c(C)c1Cl,nt,nt,i,nt
C/C=C/c1c(C)nc2sc(C#N)c(N)c2c1C,nt,nt,i,nt
C=CCSc1nc2c(c(=O)[nH]c(=O)n2C)n1CCCC,nt,nt,i,nt
COc1cc(OC)cc(-c2nnc(SCc3ccc(C(=O)O)cc3)o2)c1,?,?,?,19µM
O=C(N/C=C\c1ccccc1)NCc1ccc(Cl)cc1Cl,i,i,i,21µM
Cc1ccc(C(=O)OCC(=O)c2cc(C)n(CC3CCCO3)c2C)cc1 (stereo not drawn),i,i,i,i
CCCN1CCCc2cc(CN)ccc21,i,28µM,?,19µM
COc1ccc(/C=C2\C(=O)ON=C2c2ccccc2)cc1,i,?,?,1.5µM
COc1ccc(C(C2C(=O)CC(C)(C)CC2=O)C2C(=O)CC(C)(C)CC2=O)cc1,i,56µM,?,9.5µM
Cn1c(CCNC(=O)CCc2ccc3c(c2)CN(C(=O)C2CC2)CCO3)nc2ccccc21,nt,nt,i,nt
COc1cc(-c2cc(C(=O)Nc3cccc(C(C)=O)c3)c3ccccc3n2)cc(OC)c1OC,i,i,i,i
SMILES,GCN5L2 inh,VDR inhibitor,12-LOX inh,PLK1 PBD inh
Cc1c(O)ccc(-c2[nH]ncc2-c2nc3ccccc3s2)c1O,i,i,i,i
O=C(NCCNCc1c[nH]c2ccccc12)c1ccc(F)cc1,nt,nt,7.9µM,nt
CCCOc1ccc2c3c(c(=O)oc2c1)CCCC3,i,i,i,7.52µM
COc1cc(CNn2c(C)n[nH]c2=S)cc(Cl)c1OCc1ccccc1,i,i,20µM,i
Cc1cccc(/C=N/NC(=O)C2CC2)c1,nt,nt,i,nt
COc1ccc(-n2nc(C(=O)NCC(=O)N3CCOCC3)c3ccccc3c2=O)c(OC)c1,i,i,i,i
OCCNc1cnc2ccccc2n1,i,?,i,11.9µM
COc1cccc(-c2ccc(COc3ccc4c(cnn4CCC(=O)O)c3)cc2)c1F,nt,nt,i,nt
Cc1ccc(-c2cc(C(=O)O)c3ccccc3n2)o1,nt,nt,11µM,nt
Cc1cc(C)c2oc(C(=O)Nc3ccc(S(=O)(=O)Nc4cc(C)nc(C)n4)cc3)cc(=O)c2c1,nt,nt,i,nt
O=C(NCc1ccco1)c1cccc(Nc2nc3ccc(Br)cc3[nH]2)c1,i,i,i,i
O=C(CC1S/C(=N/N=C/c2ccco2)NC1=O)Nc1ccccc1 (stereo not drawn),i,i,i,i
Cc1ccccc1N1C(S)=C(C#N)C(=O)NC12CCCCC2,i,31.6µM,?,i
O=C(c1ccc(C2CCCNC2)cc1)N1CCC(Oc2cccc(F)c2)CC1 (stereo not drawn),nt,nt,i,nt
Cc1cc([N+](=O)[O-])c2[nH]c(C(=O)N/N=C/c3ccccc3C(=O)O)c(-c3ccccc3)c2c1,i,i,i,29.9µM
